In PubChem BioAssay (NCATS):
Results filed as inconclusive are left out. Active and inactive are the calls of the source. Calls follow the shape of the dose curve; as a rule, active = well fitted curve in the direction sought with a large enough effect; inconclusive = small, poorly fitted or top-dose-only effect, or another doubt; inactive = no such curve, though single readings can be large; an effect the other way counts as inactive or inconclusive.

What was measured:
[1] = target: Glutathione peroxidase 1 (Homo sapiens) (UniProt P07203); experiment: Primary qHTS Assay for Inhibitors of Recombinant Selenoprotein Glutathione Peroxidase 1 (GPX1) (AID 1845191); also: nearly all actives have a fitted effect of over 65% in size
Chain of Glutathione peroxidase 1 (Homo sapiens) (P07203 whole entry, looked up): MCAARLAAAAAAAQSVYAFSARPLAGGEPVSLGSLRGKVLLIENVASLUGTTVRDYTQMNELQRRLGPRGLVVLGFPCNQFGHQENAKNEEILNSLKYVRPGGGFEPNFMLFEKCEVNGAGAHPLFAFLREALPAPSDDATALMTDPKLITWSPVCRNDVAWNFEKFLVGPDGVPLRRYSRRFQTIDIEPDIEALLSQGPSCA
In short: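 GR-coupled readout: NADPH consumption tracked by fluorescence, ex 340/em 450 nm, at t=0 and after 15 min at RT. Final mix 10 nM GPX1, 1 mM GSH, 0.5 mM CHP, 0.5 mM NADPH, 100 nM GR, 0.01% BSA, following 30 min enzyme–compound preincubation.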

[2] = target: Phospholipid hydroperoxide glutathione peroxidase GPX4 (Homo sapiens) (UniProt P36969); experiment: Primary qHTS Assay for Inhibitors of Recombinant Selenoprotein Glutathione Peroxidase 4 (GPX4) (AID 1845192); also: series mostly up to about 50 µM; nearly all actives have a fitted effect of over 65% in size
Chain of Phospholipid hydroperoxide glutathione peroxidase GPX4 (Homo sapiens) (P36969 whole entry, looked up): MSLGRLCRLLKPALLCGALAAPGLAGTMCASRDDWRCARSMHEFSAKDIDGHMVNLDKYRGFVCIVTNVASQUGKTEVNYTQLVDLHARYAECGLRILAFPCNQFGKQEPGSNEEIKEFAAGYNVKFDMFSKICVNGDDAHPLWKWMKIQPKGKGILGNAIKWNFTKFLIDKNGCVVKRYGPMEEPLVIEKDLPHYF
In short: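 Steps: GPX4 plus compound, 30 min RT; add GR/GSH/NADPH master mix; start with cumene hydroperoxide; read 340/450 nm fluorescence at 0 and 15 min. Finals were 200 nM GPX4, 1 mM GSH, 0.5 mM CHP, 0.5 mM NADPH, 100 nM GR.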

[3] = target: Luciferin 4-monooxygenase (Photinus pyralis) (UniProt P08659); experiment: Primary firefly luciferase (FLuc) qHTS assay for identification of artifact compounds. (AID 1845220); also: nearly all actives have a fitted effect of over 60% in size
In short: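 Titrated compounds were incubated 15 min at RT, protected from light, with luciferin and ATP at 10 uM; reaction started with 10 nM FLuc, luminescence imaged at 5 min, and concentration-response fitted by Hill equation.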

[4] = tested on: Nanoluciferase (engineered Oplophorus gracilirostris luciferase); experiment: Primary Nanoluciferase (NLuc) qHTS assay for identification of artifact compounds. (AID 1845222);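 also: NLuc secreted into diluted conditioned medium of S16 cells; series mostly up to about 54 µM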
In short: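 qHTS format, against NLuc in S16 cell-conditioned medium. Nano-Glo substrate 1:100 was added after 15 min at room temperature. Luminescence was taken after a further 5 min.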

[5] = Primary redox qHTS assay for identification of artifact compounds. (AID 1845223)
In short: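 Redox-cycling detection via DTT (250 uM final) oxidation coupled to Amplex Red (25 uM)/HRP (250 mU/mL) in HBSS. 15 min preincubation plus 30 min after DTT, room temperature. Ex/Em 525/598 nm; 4-parameter Hill fit against DMSO and 10 uM DA3003.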

Measured: Potency

CCOC(=O)c1cnn(-c2ccccc2)c1NC(=O)c1cc2nc(-c3ccco3)cc(C(F)(F)Cl)n2n1
inactive: [1] | [2] | [3] | [4] | [5]

C=CS(=O)(=O)NC1CCN(C(=O)CNc2cc(I)c(Cl)cc2OC)CC1
inactive: [1] | [2] | [3] | [4] | [5]

C[C@@H]1CC[C@@]23CC[C@]4(C)[C@@](C=CC5[C@@]6(C)CC[C@H](O)C(C)(C)C6CC[C@]54C)(OC2=O)C3[C@H]1C (stereo not given in full)
inactive: [1] | [2] | [3] | [4] | [5]

C[C@@H](NC(=O)C(=O)c1c[nH]c2ccc([N+](=O)[O-])cc12)c1ccccc1
inactive: [1] | [2] | [3] | [4] | [5]

C/C1=C\CCC2=CC(OC2=O)C(C)(C)/C=C/C1=O (stereo not given)
inactive: [1] | [2] | [3] | [4] | [5]

C=C1CCC2[C@](C)(CCC[C@@]2(C)C=O)[C@H]1CC/C(C)=C/CO (stereo not given in full)
inactive: [1] | [2] | [3] | [4] | [5]

CC(C)(C)OC(=O)c1ncn2c1C(C)(C)Nc1ccccc1-2
inactive: [1] | [2] | [3] | [4] | [5]

COc1cc2ncnc(Nc3ccc(O)c(Br)c3)c2cc1OC
inactive: [1] | [2] | [3] | [4] | [5]

CNC(=O)c1ccc2c(c1)CCO[C@H]2CCN1CCN(c2ccc(OC)cc2)CC1
inactive: [1] | [2] | [3] | [4] | [5]

CC[C@@H](C)[C@@H]1OC2(C=C[C@H]1C)C[C@@H]1C[C@H](C/C=C(\C)[C@H](O[C@H]3C[C@H](OC)[C@H](O[C@H]4C[C@H](OC)[C@H](NC(C)=O)[C@H](C)O4)[C@H](C)O3)[C@H](C)/C=C/C=C3\CO[C@H]4[C@H](O)C(C)=C[C@@H](C(=O)O1)[C@@]34O)O2 (stereo not given in full)
inactive: [1] | [2] | [3] | [4] | [5]

COc1ccc(N2CCN(C(=O)c3cc4c(s3)-c3ccccc3S(=O)(=O)C4)CC2)cc1
inactive: [1] | [2] | [3] | [4] | [5]

O=C(NCCN1CCN(c2cccc3ccc(O)cc23)CC1)c1ccc(F)cc1
inactive: [1] | [2] | [3] | [4] | [5]
